Results filed as inconclusive are left out. A number with no mark means an inactive call. Active and inactive are the calls of the source. Unless noted, calls come from the whole dose curve; as a rule, active = well fitted curve in the direction sought with a large enough effect in the repeat runs; inconclusive = weak or mixed curves; inactive = no such curve, though single readings can be large; an effect the other way counts as inactive or inconclusive.

The results in this text go back to PubChem BioAssay (Tox21).

A short description of test [1]: qHTS assay to identify small molecule phospholipidosis (PLD) inducers (AID 1259344; active = well fitted curve in the direction sought with a large enough effect; an effect the other way counts as inactive or inconclusive). The method in brief: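 Read-out is LipidTOX Red fluorescence (ex 595/em 615) imaged in HepG2 cells after 24 h compound exposure at 37 C, with Hoechst nuclear counterstain (ex 352/em 461) allowing per-cell normalisation.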
(In general: qHTS replaces the single test concentration by a dilution series.)

The target of test [2] is Nuclear receptor subfamily 1 group I member 2 (Rattus norvegicus) (UniProt Q9R1A7). As to the kind of experiment: Rat pregnane X receptor (rPXR) activation by small molecules, qHTS assay (AID 1346983). Note: nearly all actives have a fitted effect of over 20% in size. Note: potency is the fitted concentration of half-maximal effect. Particulars: rPXR luciferase reporter cells, One-Glo luminescence, 24 h; max activation: stronger effect = higher value. The method in brief: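 Cell-based rPXR activation assay: rPXR cells, 2,000 per well, rested 5hr at 37 C, then exposed to compounds in DMSO for 24 hr at 37 C. Luciferase activity read by One-Glo luminescence after 30 min at room temperature.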
Nuclear receptor subfamily 1 group I member 2 (Rattus norvegicus), sequence (Q9R1A7 whole entry, looked up): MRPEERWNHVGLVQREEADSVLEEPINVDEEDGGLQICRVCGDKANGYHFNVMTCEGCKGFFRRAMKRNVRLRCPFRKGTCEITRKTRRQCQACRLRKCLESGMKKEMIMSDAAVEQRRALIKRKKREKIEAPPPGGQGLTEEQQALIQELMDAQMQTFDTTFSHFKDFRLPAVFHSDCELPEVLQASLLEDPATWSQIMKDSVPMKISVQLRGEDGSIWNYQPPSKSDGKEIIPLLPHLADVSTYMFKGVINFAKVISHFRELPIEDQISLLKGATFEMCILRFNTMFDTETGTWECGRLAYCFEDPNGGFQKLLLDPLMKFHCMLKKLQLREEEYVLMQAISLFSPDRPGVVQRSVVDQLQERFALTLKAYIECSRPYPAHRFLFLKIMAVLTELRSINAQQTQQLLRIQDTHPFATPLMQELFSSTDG

Test [3] can be described thus: qHTS assay to identify aromatase inhibitors - cell viability counter screen (AID 743084).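 Note: cells stimulated with testosterone during compound exposure; nearly all actives have a fitted effect of over 55% in size.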 Note: potency is the fitted concentration of half-maximal effect.
Test [4] has as its target Aryl hydrocarbon receptor (Homo sapiens) (UniProt P35869). As to the kind of experiment: qHTS assay to identify small molecule that activate the aryl hydrocarbon receptor (AhR) signaling pathway (AID 743085).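 For activation: HG2L7.5c1 human HepG2 liver cells with stably integrated DRE-driven firefly reporter; series mostly up to about 70 µM.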 Note: nearly all actives have a fitted effect of over 15% in size. Note: potency is the fitted concentration of half-maximal effect. In a few lines:
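Luminescence read-out: ONE-Glo reagent, 30 min at room temperature, in HG2L7.5c1 HepG2 reporter cells treated 24 h at 37C. Viability was measured beforehand by CellTiter-Fluor fluorescence after 30 min at 37C.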

Test [5] can be described thus: qHTS assay to identify small molecule that activate the aryl hydrocarbon receptor (AhR) signaling pathway - cell viability counter screen (AID 743086). Note: nearly all actives have a fitted effect of over 45% in size. Note: potency is the fitted concentration of half-maximal effect. The method in brief:
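HepG2-AhR-luc (HG2L7.5c1) cells, 4000/well, treated 24 h at 37 C with compound; viability measured as CellTiter-Fluor fluorescence after 30 min in the same wells as the luciferase read.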

Test [6] concerns the target Nuclear receptor subfamily 1 group I member 2 (Homo sapiens) (UniProt O75469). As to the kind of experiment: CYP3A4 induction through human pregnane X receptor (PXR) by small molecules, qHTS assay (AID 1346984). Note: nearly all actives have a fitted effect of over 40% in size. Note: potency is the fitted concentration of half-maximal effect. The method in brief:
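Induction measured in HepG2-based DPX-2 cells co-expressing human PXR and a CYP3A4 promoter-driven luciferase. After a 24-hour compound exposure, cells received CYP3A4 luciferin substrate at 3uM final for 3 hours, and light output was then recorded.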

For test [7] the target is unchanged. Put plainly: Human pregnane X receptor (PXR) activation by small molecules, qHTS assay (AID 1346985). Note: nearly all actives have a fitted effect of over 40% in size. Note: potency is the fitted concentration of half-maximal effect. The method in brief: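 DPX-2 cells (HepG2 co-transfected with a PXR response element and a CYP3A4-promoter luciferase construct) were seeded at 2,000 per well, rested 5 hr at 37C, then exposed to DMSO-dissolved compounds for 24 hr. Activation was read as luciferase luminescence.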

Test [8] deals with Peroxisome proliferator-activated receptor gamma (Homo sapiens) (UniProt P37231). As to the kind of experiment: qHTS assay to identify small molecule agonists of the peroxisome proliferator-activated receptor gamma (PPARg) signaling pathway (AID 743094; active = well fitted activation curve with a large enough effect in the signal ratio in the repeat runs, not every such curve was filed as active; the % refers to the signal ratio). In a few lines: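 Reporter activation was scored by fluorescence of cleaved LiveBLAzer B/G substrate (1 h, room temperature) in PPARg-bla HEK293H cells previously treated 17 h at 37C with DMSO-dissolved compounds.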
Peroxisome proliferator-activated receptor gamma (Homo sapiens), sequence (P37231 whole entry, looked up): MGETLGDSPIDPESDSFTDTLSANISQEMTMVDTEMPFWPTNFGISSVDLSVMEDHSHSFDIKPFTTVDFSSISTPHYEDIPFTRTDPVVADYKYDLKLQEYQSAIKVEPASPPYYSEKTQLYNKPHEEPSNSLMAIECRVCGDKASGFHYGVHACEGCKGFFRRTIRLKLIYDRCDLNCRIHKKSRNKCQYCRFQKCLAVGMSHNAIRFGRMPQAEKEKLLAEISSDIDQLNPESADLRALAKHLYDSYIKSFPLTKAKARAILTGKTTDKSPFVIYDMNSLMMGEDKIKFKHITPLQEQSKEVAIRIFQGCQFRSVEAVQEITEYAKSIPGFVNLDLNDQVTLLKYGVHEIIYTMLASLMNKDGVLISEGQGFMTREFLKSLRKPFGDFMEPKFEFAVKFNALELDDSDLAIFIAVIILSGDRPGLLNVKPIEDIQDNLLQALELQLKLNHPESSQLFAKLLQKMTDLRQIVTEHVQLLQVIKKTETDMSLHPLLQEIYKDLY
% is set by controls: 0 for no effect and ±100 for the full control effect.

Aryl hydrocarbon receptor (Homo sapiens), sequence (P35869 whole entry, looked up): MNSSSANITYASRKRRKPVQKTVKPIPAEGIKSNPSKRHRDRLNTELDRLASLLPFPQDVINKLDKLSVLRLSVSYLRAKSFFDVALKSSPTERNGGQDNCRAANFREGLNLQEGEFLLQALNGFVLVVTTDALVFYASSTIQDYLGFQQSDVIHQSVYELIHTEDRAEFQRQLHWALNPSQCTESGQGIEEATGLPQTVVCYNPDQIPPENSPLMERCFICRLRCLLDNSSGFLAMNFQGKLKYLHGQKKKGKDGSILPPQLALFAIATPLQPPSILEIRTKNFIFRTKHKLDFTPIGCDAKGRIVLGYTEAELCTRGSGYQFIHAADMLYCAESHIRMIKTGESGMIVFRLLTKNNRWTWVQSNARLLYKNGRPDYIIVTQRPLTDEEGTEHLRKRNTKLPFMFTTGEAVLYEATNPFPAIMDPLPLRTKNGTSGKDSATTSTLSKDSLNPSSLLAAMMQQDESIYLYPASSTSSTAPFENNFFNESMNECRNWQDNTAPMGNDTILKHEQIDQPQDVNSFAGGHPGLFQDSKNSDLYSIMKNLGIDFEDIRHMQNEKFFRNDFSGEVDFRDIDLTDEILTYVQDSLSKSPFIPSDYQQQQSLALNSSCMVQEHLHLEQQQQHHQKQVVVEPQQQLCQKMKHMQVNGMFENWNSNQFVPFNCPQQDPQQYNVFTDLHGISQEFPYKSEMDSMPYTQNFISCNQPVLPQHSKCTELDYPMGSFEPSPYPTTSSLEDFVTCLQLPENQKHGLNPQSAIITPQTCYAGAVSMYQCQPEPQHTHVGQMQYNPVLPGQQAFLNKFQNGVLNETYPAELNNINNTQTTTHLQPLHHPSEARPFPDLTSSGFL

Consider `Cc1ccccc1`, for which the Potency result in test [1] was “inactive”. Moreover, the max activation in test [2] is -3.48%.

With `Clc1cc(Cl)c(OCC#CI)cc1Cl`, the Potency in test [3] was 21.1 µM (active); in test [5], 26.6 µM (active). For the same compound, the Potency result in test [4], in test [1], in test [6] and in test [7] was “inactive” in each case. In test [2], the max activation was -1.32%.

As for `COc1cc(C)c(/C=C/C(C)=C/C=C/C(C)=C/C(=O)O)c(C)c1C`, the Potency entry in test [3], in test [4], in test [5], in test [1], in test [6] and in test [7] was “inactive” each time. Further, in test [2], the max activation is -4.44%.

For `CNC(C)[C@@H]1CC[C@@H](N)[C@@H](O[C@H]2[C@H](O)[C@@H](O[C@H]3OC[C@](C)(O)[C@H](NC)[C@H]3O)[C@H](N)C[C@@H]2N)O1` (some centres undefined), the Potency entry in test [1], in test [6] and in test [7] was “inactive” in each case. Besides, the max activation in test [2] was -0.0148%.

`O=C(O)C1CCCN1` (centres undefined): the Potency result in test [3], in test [4], in test [5], in test [1], in test [6] and in test [7] was “inactive” in each case. Further, the max activation in test [2] is -0.193%.

Consider `COc1ccc(C[C@H](N)C(=O)N[C@H]2[C@@H](O)[C@H](n3cnc4c(N(C)C)ncnc43)O[C@@H]2CO)cc1`, for which the Potency in test [3] is 9.44 µM (active); in test [5], 3.76 µM (active). Further, the Potency entry in test [4], in test [1], in test [6] and in test [7] was “inactive” throughout. Besides, the max activation in test [2] is -3.7%.

For `CC[C@@]1(O)C(=O)OCc2c1cc1n(c2=O)Cc2cc3c([N+](=O)[O-])cccc3nc2-1`, the Potency entry in test [1], in test [6] and in test [7] was “inactive” in each case. In test [2], the Potency was 6.31 µM (active).

For the compound `CC1=C[C@H](O)CC(C)(C)[C@H]1/C=C/C(C)=C/C=C/C(C)=C/C=C/C=C(C)/C=C/C=C(C)/C=C/C1=C(C)C[C@@H](O)CC1(C)C`, the Potency entry in test [3], in test [4], in test [5], in test [1], in test [6] and in test [7] was “inactive” each time. Moreover, in test [2], the max activation is 0.35%.

Turning to `CCN1C(=O)NC(c2ccccc2)C1=O` (centres undefined), the Potency result in test [3], in test [4], in test [5], in test [1], in test [6] and in test [7] was “inactive” each time. Moreover, the max activation in test [2] was 7.71%.

As to `C[C@@H]1CCC2[C@@H](C)[C@@H](O)O[C@@H]3O[C@@]4(C)CC[C@@H]1[C@@]23OO4` (some centres undefined), the Potency result in test [1], in test [6] and in test [7] was “inactive” throughout. Further, the max activation in test [2] is -10.7%.

On to `Oc1cc(O)cc(O)c1`, for which the Potency result in test [3], in test [4], in test [5], in test [8], in test [1] and in test [6] was “inactive” throughout. Moreover, the Potency entry in test [7] was “inactive”. In test [2], the max activation was -1.47%.

As for `CC[C@]1(O)CC2CN(CCc3c([nH]c4ccccc34)[C@@](C(=O)OC)(c3cc4c(cc3OC)N(C)[C@H]3[C@@](O)(C(N)=O)[C@H](O)[C@]5(CC)C=CCN6CC[C@]43[C@@H]65)C2)C1` (some centres undefined), the Potency entry in test [1] was “inactive”.

Take `OCC(O)CO`: the Potency entry in test [1] was “inactive”. Moreover, in test [2], the max activation was -5.18%.

As for `CC(=O)Oc1cc(C)c(OC(C)=O)c2ccccc12`, the Potency entry in test [3], in test [5], in test [1] and in test [7] was “inactive” each time. For the same compound, the Potency was 29.8 µM (active) in test [4] and 12.6 µM (active) in test [6]. For the same compound, in test [2], the max activation is 0.757%.

Consider `CC[C@@H](C(=O)O)[C@@H]1O[C@@H]([C@@H](C)[C@H](O)[C@H](C)C(=O)[C@H](CC)[C@H]2O[C@]3(C=C[C@@H](O)[C@]4(CC[C@@](C)([C@H]5CC[C@](O)(CC)[C@H](C)O5)O4)O3)[C@H](C)C[C@@H]2C)[C@@H](C)C[C@@H]1C`, for which the Potency entry in test [3], in test [4], in test [5], in test [1], in test [6] and in test [7] was “inactive” each time. In addition, the max activation in test [2] is -17.2%.

For the compound `COc1ccc(CC2c3cc(OC)c(OC)cc3CC[N+]2(C)CCC(=O)OCCCCCOC(=O)CC[N+]2(C)CCc3cc(OC)c(OC)cc3C2Cc2ccc(OC)c(OC)c2)cc1OC` (centres undefined), the Potency entry in test [3], in test [4], in test [5], in test [1], in test [6] and in test [7] was “inactive” each time. Further, the max activation in test [2] was -3.66%.

For `CCOC(=O)C1=C(COCCN)NC(C)=C(C(=O)OC)C1c1ccccc1Cl` (centres undefined), the Potency entry in test [3], in test [4] and in test [1] was “inactive” in each case. In addition, the figures for the Potency in test [5], in test [6] and in test [7] were 23.7 µM (active), 8.91 µM (active) and 8.91 µM (active), respectively. For the same compound, the max activation in test [2] is 3.61%.

Regarding `C=CCCCCCCCCC(=O)OC`, the Potency result in test [3], in test [4], in test [5], in test [8], in test [1] and in test [6] was “inactive” in each case. The Potency entry in test [7] is “inactive”. In test [2], the max activation was -1.33%.

With `N#CC(c1ccc(Cl)cc1)c1c(Cl)cc(-n2ncc(=O)[nH]c2=O)cc1Cl` (centres undefined), the Potency entry in test [3], in test [4], in test [5], in test [1], in test [6] and in test [7] was “inactive” in each case. In addition, the max activation in test [2] is 12.6%.

As for `CCCCC[C@H](O)/C=C/[C@H]1[C@H](O)CC(=O)[C@@H]1CCCCCCC(=O)O`, the Potency result in test [3], in test [4], in test [5], in test [1], in test [6] and in test [7] was “inactive” in each case. In test [2], the max activation was -0.783%.

With `CC(O)CN(C)C` (centres undefined), the Potency entry in test [3], in test [4], in test [5], in test [8], in test [1] and in test [6] was “inactive” throughout. In test [7], the Potency entry is “inactive”. Moreover, in test [2], the max activation is -0.0612%.

As for `CC[C@H](C)[C@H]1O[C@]2(CC[C@@H]1C)C[C@@H]1C[C@@H](C/C=C(\C)[C@@H](O[C@H]3C[C@H](OC)[C@@H](O[C@H]4C[C@H](OC)[C@@H](O)[C@H](C)O4)[C@H](C)O3)[C@@H](C)/C=C/C=C3\CO[C@@H]4[C@H](O)C(C)=C[C@@H](C(=O)O1)[C@]34O)O2`, the Potency result in test [3], in test [4], in test [5], in test [1], in test [6] and in test [7] was “inactive” in each case. The max activation in test [2] is -15.7%.

With `CCOC(=O)c1cc(-c2ccccc2)nc2ccc(C)cc12`, the Potency entry in test [3], in test [4], in test [5], in test [1], in test [6] and in test [7] was “inactive” in each case. For the same compound, in test [2], the max activation is -2.37%.

As for `C=C(NC(=O)C(=C)NC(=O)c1csc(C2=N[C@@H]3c4csc(n4)[C@H]4NC(=O)c5csc(n5)[C@H]([C@](C)(O)[C@@H](C)O)NC(=O)[C@H]5CSC(=N5)C(=CC)NC(=O)C([C@@H](C)O)NC(=O)c5csc(n5)[C@]3(CC2)NC(=O)[C@H](C)NC(=O)C(=C)NC(=O)[C@H](C)NC(=O)C([C@@H](C)CC)NC2C=Cc3c([C@H](C)O)cc(nc3C2O)C(=O)O[C@@H]4C)n1)C(N)=O` (some centres undefined), the Potency in test [3] was 11.4 µM (active). Besides, the Potency entry in test [4], in test [5], in test [1], in test [6] and in test [7] was “inactive” each time. Moreover, the max activation in test [2] was -3.21%.

As for `O=C(O)c1nc(=O)[nH]c(=O)[nH]1`, the Potency entry in test [3], in test [4], in test [5], in test [1], in test [6] and in test [7] was “inactive” in each case. The max activation in test [2] is -2.15%.

As for `C[C@]12CC[C@@H]3c4ccc(OS(=O)(=O)O)cc4CC[C@H]3[C@@H]1CCC2=O`, the PLD induction in test [1] was 0.241% [at 7.66 µM].
